A number with no mark means an inactive call. Active and inactive are the calls of the source. Cut-off read from the data, not from the text of the source: active = fold change permeability below about 0.7 or above about 1.3; inactive = in between.
Assay: compounds altering in vitro BBB leakiness – cell-based, FITC-avidin fluorescence, HTS, primary screen (AID 1963498); note: test concentration not given here
Conditions: brain endothelial barrier, actives lie on both sides

Row | SMILES | fold change permeability
1 | Cc1scc2c1N(C(=O)CN1CCN(C)CC1)c1ccccc1NC2=O | 0.8
2 | CCCc1c(-c2ccc(O)cc2)nn(-c2ccc(O)cc2)c1-c1ccc(O)cc1 | 1.4 (active)
3 | COc1ccccc1CN[C@H]1CCCN[C@H]1c1ccccc1 | 0.7 (active)
4 | CNC[C@H](O)c1ccc(O)c(O)c1 | 0.8
5 | COc1cc2c(cc1OC)C1CC(=O)C(CC(C)C)CN1CC2 (configuration not stated) | 0.7 (active)
6 | Fc1ccc(-c2ccc(Nc3nc(Cl)nc(Cl)n3)cc2)cc1 | 0.9
7 | O=C(O)/C=C1\CCCc2ccccc2C1O (configuration not stated) | 0.8
8 | Cn1cnc([N+](=O)[O-])c1Sc1ncnc2nc[nH]c12 | 1.1
9 | CCCNC(C)C(=O)Nc1ccccc1C (configuration not stated) | 1
10 | CSc1ccccc1N1CCN(CCCCCC(=O)NC2CCCc3ccccc32)CC1 (configuration not stated) | 1.3 (active)
11 | O=c1oc(Cl)c(Cl)c2ccccc12 | 1.4 (active)
12 | CCCCN(CCCC)CC(O)c1cc(Cl)cc2c1-c1ccc(Cl)cc1/C2=C/c1ccc(Cl)cc1 (configuration not stated) | 0.9
13 | COC1=C(OC)C(=O)c2ccccc2C1=O | 1.4 (active)
14 | CC(=O)O[C@H]1C[C@@H]2CC[C@@H]3[C@H](CC[C@@]4(C)[C@H]3C[C@H]([N+]3(C)CCCCC3)[C@@H]4OC(C)=O)[C@@]2(C)C[C@@H]1[N+]1(C)CCCCC1 | 1
15 | N=C(N)c1ccc(OCCCCCOc2ccc(C(=N)N)cc2)cc1 | 1.1
16 | CC1(C)CCC=[N+]1[O-] | 0.9
17 | COc1ccc2cccc(CCNC(C)=O)c2c1 | 0.8
